From PubChem BioAssay (NCI) come the findings set out here.

This is part of a sample that, as a whole, favours compounds with a hit. Of some 79,000 tested, about 15% had one in any assay. A number with no mark means an inactive call. Active and inactive are the calls of the source. No stated cut-off is given here; in the data, active means growth inhibition above about 70%; inactive means the rest.

The nature of this assay: NCI Yeast Anticancer Drug Screen. Data for the rad50 strain (AID 155).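 Further: 0% = growth of vehicle-only cultures of the same strain.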 The conditions noted are these: S. cerevisiae rad50 strain growth inhibition; at 50.0 µM; stronger effect = higher value. Summed up:
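Cells are treated with compound, grown, and their growth is then scored against vehicle-only cultures of the same repair-deficient yeast strain.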
`COc1cccc(NC(=O)CC(=O)NN2C(=O)/C(=C/c3ccc(N(CCC#N)CCC#N)cc3)N=C2c2cc([N+](=O)[O-])ccc2Cl)c1`: the growth inhibition was 17.4%. The result for `CC(C)(C)[Si](C)(C)OCCc1ccccc1C1CC2(S(=O)(=O)c3ccccc3)ON1CC2S(=O)(=O)c1ccccc1` (stereo not given) reads 15.1%; that for `Nc1ccc(N2N=C(N3CCCC3)CC2=O)cc1`, -26.6%; that for `OCc1ccc2ccccc2n1`, 24%.

Regarding `COc1ccc(CCNC(=S)N/C=C(\C#N)S(=O)(=O)c2ccc(C)cc2)cc1OC`, the growth inhibition is 6%. Consider `O=C(/C=C\c1ccc(Cl)cc1)OCCCCOC(=O)/C=C/c1ccc(Cl)cc1`, for which the growth inhibition is 27.1%. With `Oc1ccccc1/C=N/Nc1nc(N/N=C/c2ccccc2O)nc(N/N=C/c2ccccc2O)n1` the figure was 25.3%.

With `CC(C)CCCC(C)C1CCC2C3CC=C4CC(OC5CCC6(C)C(=CCC7C6CCC6(C)C(C(C)CCCC(C)C)CCC76)C5)CCC4(C)C3CCC12C` (stereo not given), the growth inhibition is -0.05%. Regarding `COc1ccc(N2C(=O)[C@@H]3[C@H](C2=O)c2[nH]c4ccccc4c2C2CCC(C(C)(C)C)C[C@@H]23)cc1` (stereo not given in full), the growth inhibition is 29.6%. For `C=CCC1(C(C)C(O)c2cc(OC)c(OC)c(OC)c2)CC(O)C=CC12OCCO2` (stereo not given), the growth inhibition is 13.9%. With `CCOc1ccc(N2C(=O)C(=O)C(C#N)(c3nc4ccccc4o3)C(=O)C2=O)cc1`, the growth inhibition was 9.25%. Turning to `CC(=O)c1ccc(N2CCCCC2)cc1`, the growth inhibition is -7.8%. Regarding `CCOC(=O)c1ccc(Nc2cnc3ccc(C(F)(F)F)cc3n2)cc1`, the growth inhibition was 14.4%. For the compound `Cc1ccc(C(=O)C(c2nc3n(c2O)/C(=N/C(=O)Nc2ccc(Cl)cc2)N=N3)c2nc3n(c2O)/C(=N/C(=O)Nc2ccc(Cl)cc2)N=N3)cc1`, the growth inhibition is -44.1%. With `CCCCS(=O)(=O)CCC(N)C(=O)O` (stereo not given) the figure was -3.45%; with `Clc1ccc(C2N3CCCCC3[C@@H]3c4[nH]c5ccccc5c4CCN23)cc1` (stereo not given in full), -11.7%.

In the case of `O=C1NC(=O)C(c2ccc(Cl)c(Cl)c2)N1` (stereo not given), the growth inhibition was 11.2%. As for `CCCC(C)C(=O)OCCOC` (stereo not given), the growth inhibition was 2.85%. Regarding `Cc1ccc(N=Cc2cc(Cl)cc(Cl)c2OC(=O)c2ccccc2)cc1C`, the growth inhibition was 81.8% (active). Regarding `CN(Cc1ccccc1)C(=O)NC1CCCCC1`, the growth inhibition was 2.3%. With `c1ccc2c(-c3ccncc3)c3ccccc3cc2c1` the figure was 20.8%; with `C(=N/Nc1ccccc1)/c1ccco1`, 31.6%; with `CCCc1sc(NC(C)=O)nc1-c1ccccc1`, 1.2%. With `CC(=O)OC1CCC2(C)C(CCC3(C)C2CC=C2C4CC(C)(C)CCC4(C)CCC23C)C1(C)C` (stereo not given), the growth inhibition was 5.85%. The result for `CCOC(=O)C(C)c1nc2cc(C(F)(F)F)ccc2[nH]c1=O` (stereo not given) reads 3.55%; that for `NC(=O)C(=O)NNC(=O)Nc1ccc(Cl)cc1`, 16.8%.

Consider `CCCCC1OCCOC1C1COCCO1` (stereo not given), for which the growth inhibition is -7.25%. As to `CC(=O)Oc1ccc(Nn2c3ccccc3c3ccccc32)c(C)c1`, the growth inhibition is 56.6%. Consider `CCCCCCCCC(=O)Nc1nc2nc[nH]c2c(=O)[nH]1`, for which the growth inhibition is -9.65%. Consider `CCC(CC)C(=O)OCCCCC1CCCO1` (stereo not given), for which the growth inhibition is 6.25%.

For `CC(C)C(=O)OC1(Cc2cccc[n+]2C)CCCCC1`, the growth inhibition was 8.8%.

As to `CCCCCCn1ncc(=O)[nH]c1=O`, the growth inhibition was 4.2%. As to `Cc1ccc(O)c(C)n1`, the growth inhibition is 4.2%. For `N#C/C(=C\C1CCCC([N+](=O)[O-])C1)C1CCC([N+](=O)[O-])CC1` (stereo not given), the growth inhibition was -0.55%.

On to `CC(=O)c1cccc2c(C(C)=O)cccc12`, for which the growth inhibition was 5.45%.

Turning to `CN1C(=O)CC(c2ccc(Cl)cc2)C1=O` (stereo not given), the growth inhibition was 21.4%. With `C=CCNC(=S)N(Cc1ccccc1)Cc1ccccc1`, the growth inhibition was 86.2% (active).

`CC(C)(C)NCC(O)c1ccc(O)c(CO)n1` (stereo not given): the growth inhibition was 1.3%.

On to `O=S1(=O)C2C=CCC1C(Cl)CC2` (stereo not given), for which the growth inhibition is -7.7%.

`O=C1c2ccccc2-c2nc(/C=C/c3ccccc3)cc3c2c1nc1ccccc13`: the growth inhibition was 10.2%.
